# TDP-43 yeast inh: TDP-43 toxicity inhibition in yeast; TDP-43 expressing yeast growth rescue, BacTiter-Glo, 24 h; Potency, µM (series often up to 46.1 µM), for inactives: at the top dose growth rescue (activation), usual class: activators; hit rate 1.8% among 410,000; AID 652104; note: potency is the fitted concentration of half-maximal effect; % of control where 0% means no effect; nearly all actives have a fitted effect of over 50% in size
#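 Galactose-induced TDP-43 yeast, OD600=0.02, compound pinned; 24 hr, 30 deg C; BacTiter-Glo luminescence for growth. Inhibitors of TDP-43 toxicity read as activators.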
# Akt phos inh: blocks phosphorylation of Akt; activity change, % for hits at 50 µM; AID 651550; hit rate 0.32% among 360,000; Neuro2A IGF-stimulated pAkt S473 HTRF, 20 min; stronger effect = lower value; in the data active = activity change below about -80%; inconclusive = mostly about -51% to -80%; note: % is set by controls: 0 for no effect and ±100 for the full control effect
#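 Single-point screen (50 µM final compound) in Neuro2A cells stimulated 20 min with 6 nM IGF at 37 deg C. After lysis, Ser473-phosphorylated Akt read by HTRF (ex 330 nm, em 615/665 nm) as the 665/615 ratio.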
# Anesthetic bind: binds horse apoferritin like a general anesthetic. Potency, µM (series often up to 77.5 µM), for inactives: at the highest dose activity change, negative = displacement, usual class: inhibitors. hit rate 0.074% among 350,000. apoferritin/1-aminoanthracene competitive binding, fluorescence. P02791; note: potency is the fitted concentration of half-maximal effect; % is set by controls: 0 for no effect and ±100 for the full control effect; nearly all actives have a fitted effect of over 20% in size
# Target sequence (P02791 2-175 limits assumed): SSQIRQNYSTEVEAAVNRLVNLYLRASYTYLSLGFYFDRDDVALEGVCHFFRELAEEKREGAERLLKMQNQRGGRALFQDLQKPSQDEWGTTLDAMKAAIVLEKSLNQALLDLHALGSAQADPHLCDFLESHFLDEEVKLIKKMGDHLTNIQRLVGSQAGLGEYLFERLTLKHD
#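 Steps: apoferritin (10 uM) was premixed with half-saturated 1-AMA in PBS, compounds were pin-transferred, plates stood 10 min at room temperature, fluorescence was read at 380/535 nm, and curves were fitted with a Hill equation.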
# aSyn yeast inh: inhibitors of alpha-synuclein toxicity in yeast; hit rate 0.14% among 370,000; Potency, µM (doses to about 46.1 µM), for inactives: at the top dose growth rescue (activation), usual class: activators; Yeast expressing alpha-synuclein, growth rescue, BacTiter-Glo, 24 h; AID 652106; note: potency is the fitted concentration of half-maximal effect; % of control where 0% means no effect; nearly all actives have a fitted effect of over 65% in size
#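 Rescue of yeast growth: cells expressing toxic alpha-synuclein, induced in galactose at OD600 0.02, incubated with compound 24 h at 30 C. ATP luminescence quantified growth; inhibitors of toxicity appear as activators.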
# CCT modulator: changes cytosolic chaperonin activity | purified chaperonin ATPase assay, HTRF ADP detection, 30 min | activity change, % (concentration not given with the values), hits read low | hit rate 0.3% among 360,000 | AID 651819; in the data active = activity change below about -30%; note: % is set by controls: 0 for no effect and ±100 for the full control effect
#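 Enzyme 40 or 20 nM (batch-dependent) in Tris pH 7.4/KCl/MgCl2/DTT; cpd 76 uM single point; ATP 10 uM; 30 min 37 °C; Transcreener ADP HTRF detection, 30 min RT; ratio 665/615.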
# Mito fusion yeast: mitochondrial division inhibition or fusion activation | S. cerevisiae fusion-defective mutant growth rescue, CellTiterGlo 48 h | AID 485298 | Potency, µM (doses to about 46.1 µM), for inactives: top-dose growth rescue (activation), usual class: activators | hit rate 0.23% among 320,000; note: potency is the fitted concentration of half-maximal effect; % of control where 0% means no effect; nearly all actives have a fitted effect of over 45% in size
#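 S. cerevisiae fusion-defective temperature-sensitive mutants (e.g. fzo1-1, mgm1-5) grown 48 h at 37C in YPEG (ethanol/glycerol non-fermentable) medium with 23 nl compound per well; growth rescue read as CellTiterGlo luminescence.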
# * = called active by the depositor; i = inactive; u = inconclusive; x = not tested or not shown; [ ] = another dose, or the depositor's remark. Only some compounds are listed: those with a hit (about 2.5% of all), similar ones and a draw of the others. Unless noted, calls come from the whole dose curve; as a rule, active = well fitted curve in the direction sought with a large enough effect; inconclusive = small, poorly fitted or top-dose-only effect, or another doubt; inactive = no such curve, though single readings can be large; an effect the other way counts as inactive or inconclusive.
SMILES,TDP-43 yeast inh,Akt phos inh,Anesthetic bind,aSyn yeast inh,CCT modulator,Mito fusion yeast
O=c1[nH]c2c(-c3nc(-c4ccc(F)cc4)cs3)c(O)cn2c2ccc(Br)cc12,x,x,x,-1.6%,x,x
COC(=O)C1=C[C@@H](C(=O)OC)C2C3=C(C(=O)[C@@]2(C)NC(=O)c2ccccc2)[C@H](C)[C@@H]2C(=O)N(C)C(=O)[C@@H]2[C@@H]3C1 (stereo partly drawn),x,x,-0.7%,x,x,x
CCC(=O)N1CCN=C1SCc1ccccc1Cl,9.5%,i,u,-1.0%,-63.1*,1.8%
O=[N+]([O-])c1cc(/C=N/O)ccc1SCc1ccccc1,18.8%,i,-17.9%,-10.9%,0.7,1.9%
COc1ccc(-c2ccnc3nc(N4CCN(c5ccccc5)CC4)nn23)cc1,14.1µM*,i,-4.5%,1.5%,-1.6,12.6µM*
Cc1cccc(OCCCn2ccnc2)c1,-8.0%,i,8.1%,-4.8%,-13.9,-12.0%
O=C(N/N=C/c1ccc(N2CCOCC2)cc1)c1ccccc1OCCOc1ccccc1,25.1µM*,i,231.3%,3.9%,-0.5,-1.8%
Cc1nc2c(nc1C)C(=O)c1ccccc1C2=O,17.8µM*,i,x,-8.5%,-1.2,x
CCOC(=O)C1CCCN(C(=O)c2sc3nc(-c4ccc(F)cc4)cn3c2C)C1 (stereo not drawn),8.91µM*,i,u,3.6%,-0.5,5.4%
O=C(COC(=O)C(O)c1ccccc1)c1ccc2c(c1)OCCO2 (stereo not drawn),12.8%,i,-22.6%,-0.5%,-38.7*,1.1%
COc1ccc(OC)c(Nc2ncnc3c2cnn3-c2cccc(Cl)c2)c1,u,x,60.1%,x,x,x
CC(C)=NO[C@@H](C)c1cc(-c2c(C)cc(C)cc2C)no1,x,x,1.1%[15.3 µM],x,x,x
O=[N+]([O-])c1ccc(O/N=[N+](\[O-])N2CCCC2)c([N+](=O)[O-])c1,x,x,x,-44.9%,x,x
O=C(Nc1ccc(S(=O)(=O)N2CCCCCC2)cc1)c1[nH]ncc1[N+](=O)[O-],x,x,12.6µM*,x,x,3.4%
COc1ccc2c(c1)OC[C@H]1[C@H]2N2C(=O)c3ccccc3NC(=O)[C@@]2(C)[C@H]1c1ccccc1,28.2µM*,i,x,8.4%,-1.6,x
O=C1c2ccccc2C(=O)c2c1cccc2-n1nnc2ccccc21,-14.2%,i,6.3%,2.0%,-7.6,1.1%
COc1cc(N(C)C)ccc1/C=C1\C=Cc2ccccc21,x,x,x,-8.8%,x,x
O=C(COc1cccnc1[N+](=O)[O-])Nc1cccc(Br)c1,8.7%,i,x,7.2%,-0.3,x
CCCOC(=O)c1ccc(NC(=O)COC(=O)C2CCN(c3ccc(C(F)(F)F)cn3)CC2)cc1,u,i,x,-0.2%[1.84 µM],1.5,x
Cc1ccccc1C(=O)Nc1ccc(OCc2cc(=O)n3cccc(C)c3n2)cc1,16.0%,x,-3.0%,x,x,x
CCOC(=O)c1c(C)[nH]c(CCC(=O)Nc2ccccc2C(=O)OC)c1C,u,x,4.6%,x,x,x
COc1ccc(C(=O)COC(=O)c2cccs2)cc1,26.2%,i,x,-6.7%,-0.9,x
C/C=C(/C)C(=O)Nc1cccc(C2=NOC3(C2)C[C@H](C(N)=O)N(C(=O)c2ccc(Cl)cc2)C3)c1 (stereo partly drawn),0.9%,i,-17.0%,6.2%,-1.7,14.1µM*
Cn1cc(/C=C/c2ccnc3ccccc23)c2ccccc21,x,x,x,-15.4%,x,x
Clc1ccc(-n2nnnc2Sc2ncnc3sccc23)cc1,10µM*,i,x,-47.9%,-1.8,x
SMILES,TDP-43 yeast inh,Akt phos inh,Anesthetic bind,aSyn yeast inh,CCT modulator,Mito fusion yeast
CCS(=O)(=O)N1CCN(c2ccc([N+](=O)[O-])c(NC(C)c3ccccc3)c2)CC1 (stereo not drawn),-15.4%,i,-16.0%,-1.7%,1.5,-13.9%
COc1ccc(CCNC(=O)c2ccc(CSc3ccc(Cl)cc3)o2)cc1OC,33.2µM*,x,x,x,x,x
COc1ccc(-c2nc3ccc(Br)cn3c2Cc2cccc(Cl)c2)cc1OC,22.4µM*,i,x,u,-1.9,x
CC(C)CCn1c(CN2CCN(c3cccc(Cl)c3)CC2)nc2c1c(=O)n(C)c(=O)n2C,15.8µM*,i,2.5%,4.5%,0.3,18.3%
O=C(Nc1ccc(Cl)cc1)C1Cc2c(-c3ccc(Cl)cc3)ccnc2O1 (stereo not drawn),27.9%,i,x,-3.6%,-2.5,x
COc1ccc(-c2nc3ccc(Cl)cn3c2Cc2ccccc2)cc1OC,23.1%,i,x,-0.7%,2.5,x
CCn1nc(C)c2c(-c3ccccc3)cc(=O)n(C(C)C(=O)NCCc3ccc(Cl)cc3)c21 (stereo not drawn),22.4µM*,x,2.6%,x,x,x
COc1ccc(Cl)cc1Cn1c(C)c(C(=O)NCc2ccc(F)cc2)sc1=O,20µM*,i,x,u,-2.1,x
O=C(Nc1nnc(-c2ccccc2)s1)C1CCCN(C(=O)c2ccoc2)C1 (stereo not drawn),x,x,x,-2.3%,x,x
O=C(O)CCCNC(=O)Cc1ccccc1,u,i,-3.1%,1.3%,-91.1*,0.9%
O=c1oc2ccc(Br)cc2cc1-c1nc2c(s1)CCc1ccccc1-2,x,x,x,-1.0%,x,x
CCOC(=O)c1cc2c(C(F)(F)F)cc(-c3cccnc3)nc2o1,-0.7%,-112.2%*,-10.6%,6.6%,-31.6*,-0.5%
Cc1ccc(Nc2ncnc3c2cnn3-c2ccccc2)c(C)c1,35.5µM*,x,-8.4%,3.2%,x,x
c1ccc(-c2nnc(CN3CCN(c4ccccc4)CC3)o2)cc1,24.1%,i,-6.1%,-0.7%,-1.1,-0.2%
COc1ccc(/C=C2/C(=O)OCc3cc(OC)c(OC)cc32)cc1,20µM*,i,-20.1%,3.6%,-0.4,u
O=C(Cn1cc(C(=O)c2ccco2)c2ccccc21)NCc1ccco1,9.4%,-105.1%*,-14.8%,5.2%,-0.1,0.7%
COC(=O)c1ccc(CSc2n[nH]c(=S)s2)o1,-13.8%,-100.3%*,-7.4%,-10.1%,2.2,-0.5%
Cc1cc(C(=O)OCC(=O)Nc2ccccc2Br)c(C)o1,-21.3%,i,x,-2.0%,-53.4*,x
COc1ccc(C(=O)c2sc(Nc3ccccc3F)nc2N)cc1,20µM*,i,0.6%,13.3%,0.2,4.0%
Cc1ccc(C(=O)N2CCc3cc(CNC(=O)c4ccccc4F)ccc32)cc1,u,x,3.7%,x,x,x
COc1ccc(N2CCN(CCCNC(=O)CN3CCN(Cc4ccccc4C)C3=O)CC2)cc1,-13.7%,-111.2%*,-6.2%,-10.1%,0.2,-5.8%
CN(Cc1ccc(Cl)cc1)C(=O)c1ccccc1SCC(=O)N1CCCC1,-10.6%,i,x,-3.6%,-49.7*,2.3%
Cc1c(C(=O)NCCO)sc2nc3n(c(=O)c12)CCC3,-21.9%,i,-6.2%,-6.0%,-2.1,-0.2%
Oc1ccc(N=Nc2ccccc2)cc1,17.8µM*,i,u,-15.4%,-1.3,9.7%
C/C(=N\Nc1ccc([N+](=O)[O-])cc1)c1ccc(N)cc1,u,i,6.3%,17.2%,0.8,8.6%
Cc1ccc(-c2nc3ccc(Cl)cn3c2Cc2cccc(Cl)c2)cc1,20µM*,i,x,28.9%,0.9,x

# Screening data as filed in PubChem.
